# Measurements taken from PubChem BioAssay (NCI).
# The panel holds about 83,000 compounds, 20% with a hit somewhere; the sample as a whole holds those more often.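 48-hour exposure, single concentration, 96-well plates; percent growth endpoint where 0 means no net growth. Active: below 10.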 Values without a mark were called inactive. The source made the active and inactive calls.
# Legend:
# Test in all cases: NCI-60 one-dose screen, 48 h (100 = growth as untreated, 0 = no growth, -100 = all killed)
# [1] = test system: NCI-H23 lung; conditions: 10 µM unless noted
# [2] = test system: NCI-H226 lung; conditions: 10 µM unless noted
# [3] = test system: NCI-H322M lung; conditions: 10 µM unless noted
# [4] = test system: HOP-62 NSCLC; conditions: 10 µM unless noted
# [5] = test system: NCI-H460 lung; conditions: 10 µM unless noted
# [6] = test system: HOP-92 NSCLC; conditions: 10 µM
# [7] = test system: NCI-H522 lung; conditions: 10 µM unless noted
# [8] = test system: A549/ATCC NSCLC; conditions: 10 µM unless noted
# [9] = test system: 786-0 renal; conditions: 10 µM unless noted
# [10] = test system: COLO 205 colon; conditions: 10 µM unless noted
# [11] = test system: DU-145 prostate; conditions: 10 µM unless noted
# [12] = test system: K-562 leukemia; conditions: 10 µM unless noted
# [13] = test system: MALME-3M melanoma; conditions: 10 µM unless noted
# [14] = test system: MDA-MB-231 breast; conditions: 10 µM unless noted
# [15] = test system: SF-268 CNS; conditions: 10 µM unless noted
# [16] = test system: SF-295 CNS; conditions: 10 µM unless noted
# [17] = test system: SF-539 CNS; conditions: 10 µM unless noted
# [18] = test system: UACC-257 melanoma; conditions: 10 µM unless noted
# [19] = test system: RXF 393 renal; conditions: 10 µM unless noted
SMILES,growth [1],growth [2] [%],growth [3],growth [4],growth [5],growth [6],growth [7],growth [8],growth [9],growth [10],growth [11],growth [12],growth [13],growth [14],growth [15],growth [16],growth [17],growth [18],growth [19]
CCc1nn2c(C)cc(C)nc2c1Cc1ccc(/C=C/CN2CCN(CCOCCOCCN3CCN(C/C=C/c4ccc(Cc5c(CC)nn6c(C)cc(C)nc56)cc4)CC3)CC2)cc1,26.2%,67.9,7.19% (active),18.7%,-63.8% (active),-5.1% (active),-47.9% (active),11.7%,-79.3% (active),-48.5% (active),-31.6% (active),-51.2% (active),-92.4% (active),-66.2% (active),-53.8% (active),-52.7% (active),-83.7% (active),-67.6% (active),
N#Cc1cccc(CN2CCC3=C(C2)C(=O)N(Cc2ccc(Cl)cc2)C2=NCCCN23)c1,28.4%,39.9,48.8%,26%,18.9%,26.1%,14.4%,29%,44.4%,-31% (active),31.2%,22.5%,46.7%,32.6%,37.1%,7.29% (active),40.5%,13.8%,
C=CCn1c(SCC(=O)Nc2ccc(C(=O)/C=C/c3cccc([N+](=O)[O-])c3)cc2)nnc1-c1c[nH]c2ccccc12,94.1%,74.2,91.2%,106%,102%,101%,78.9%,93.9%,106%,110%,97%,,86.6%,85.2%,84%,91%,96.4%,103%,
CCOc1ccccc1NC1=C(Cl)C(=O)c2nc(C)ccc2C1=O,-67.8% (active),17.6,28.8%,84.3%,12.1%,-89.2% (active),-43.5% (active),59.1%,-88.2% (active),99.2%,-85% (active),1.26% (active),-71.4% (active),-63.6% (active),32.8%,90.7%,-37.3% (active),-88.3% (active),
NC(N)=Nc1ccc(Oc2cccc(NC(N)=Nc3ccc(Cl)c(C(F)(F)F)c3)c2)cn1,39.4%,71.9,37.9%,52.1%,19.9%,-1.32% (active),9.96% (active),42.6%,70.3%,22.7%,63.7%,19.7%,57.9%,43.8%,19.6%,40.7%,36.6%,61.2%,
NC(N)=Nc1ccc(Oc2cccc(NC(N)=Nc3ccc(Br)c(C(F)(F)F)c3)c2)cc1,54.4%,68.6,57.8%,53.3%,24.3%,10.5%,35.7%,41.7%,76.5%,27.9%,72.6%,29.3%,67.5%,61.4%,18.8%,40.5%,39.8%,54.8%,
CC1(C)CC[C@]2(CN)CC[C@]3(C)C(=CC[C@@H]4[C@@]5(C)CCCNC(C)(C)[C@@H]5CC[C@]43C)[C@H]2C1,104%,105,99%,93.9%,99.5%,81.2%,105%,92.2%,92.8%,109%,109%,3.16% (active),102%,106%,98.6%,104%,99.7%,117%,
COc1ccc(C(=O)c2c(N)c(C#N)cn2-c2ccccc2OC)cc1,32.8%,60.5,75.2%,56.3%,17.4%,52.5%,-1.29% (active),53.4%,43.7%,38.5%,52.4%,13.3%,42%,48.6%,44.1%,8.45% (active),12.4%,66.9%,
Cc1ccc(-c2nnc(SCc3ccc(O)c4ncccc34)o2)cc1,27.9%,45.2,26.3%,19.7%,2.77% (active),10.4%,26.6%,24.7%,24.5%,88.2%,28.7%,11.3%,1.77% (active),41.7%,21.2%,5.77% (active),14.9%,9.75% (active),
N#Cc1cccc(NC(=O)c2cc(-c3ccc(F)cc3F)ccc2O)c1,2.72% (active),12,10.8%,20.9%,5.69% (active),-24.7% (active),1.9% (active),11.3%,13.2%,95.2%,20.9%,11.8%,-9.34% (active),6.64% (active),18.7%,-16.9% (active),15.1%,-6.12% (active),
NC(N)=Nc1ccc(Oc2cccc(NC(N)=Nc3ccc(Cl)c(C(F)(F)F)c3)c2)cc1,60.2%,73,64.6%,60.4%,26.8%,19.2%,39.6%,47.1%,81%,24.3%,75.2%,31.7%,61.8%,61.3%,21.9%,58.3%,49.3%,57%,
CCCCCc1ccc(S(=O)(=O)Nc2cccc(-c3csc(NC(=O)CN4CCN(CCO)CC4)n3)c2)cc1,84.7%,92.3,98.6%,92.9%,44.4%,59.5%,89.1%,78.9%,71.1%,59.2%,86.5%,19.6%,32.3%,76.7%,76.8%,77%,83.6%,85.4%,
COc1c(N2CC3CCCNC3C2)c(F)cc2c(=O)c(C(=O)N/N=C/c3ccc(F)cc3)cn(C3CC3)c12 (stereo not given),87.9%,109,93.3%,98.9%,97.6%,50.2%,94.1%,91.5%,69.2%,96.3%,102%,18.9%,86.3%,82.3%,82.9%,97.7%,87.7%,79.5%,
O=C(NCCn1ccnc1)c1ccc(-c2nc3ccc4[nH]ncc4c3c3c2CCCC3)cc1,71%,69.7,83.8%,55.4%,59.9%,46.9%,3.21% (active),97.3%,75.6%,56.1%,62.7%,24.1%,41.9%,66.1%,48%,77.1%,50.9%,92.9%,
Cc1ccc(-n2cc(/C=C/C(=O)c3ccc(O)cc3)c(-c3ccc(S(C)(=O)=O)cc3)n2)cc1,68.9%,99.6,99.1%,76%,80.8%,110%,58.9%,102%,94.4%,111%,82.8%,17.8%,44.9%,67.7%,85.9%,87.3%,60.2%,93.5%,
Cc1ccc(-c2cc3nc(C(Cl)Cl)nc(-c4ccco4)n3n2)cc1,59.8%,87,2.67% (active),-12.3% (active),-21.6% (active),-0.128% (active),94.5%,2.51% (active),59.5%,,-24.3% (active),55.5%,93.3%,-21.7% (active),20.5%,-4.81% (active),-32.6% (active),57%,-46.1% (active)
CCOC(=O)C1=NNC(c2ccc(Cl)cc2)C1C(=O)N1C(=S)NC(=O)C1CC(C)C (stereo not given),99.3%,92,94.7%,92.8%,105%,90.2%,88.4%,110%,108%,109%,107%,98.4%,104%,86.2%,98.3%,106%,104%,116%,
